Assay results from PubChem BioAssay (NCI).
About 83,000 compounds went through this panel and 20% of them were active in at least one assay; those are over-represented in the sample as a whole.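 Step 1: grow cells in 96-well plates. Step 2: add test compound at a single concentration. Step 3: incubate 48 h. Step 4: record percent growth.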 Values without a mark were called inactive. The source made the active and inactive calls.

System: OVCAR-8 ovarian
Experiment: NCI-60 one-dose screen, 48 h (100 = growth as untreated, 0 = no growth, -100 = all killed)
Details: 10 µM unless noted
Experimental: Growth inhibition of the OVCAR-8 human tumor cell line is measured as a screen for anti-cancer activity. Cells are grown in 96 well plates and exposed to the test compound for 48 hours. Compounds are tested at a single concentration, which is 10^-5 M for most compounds. The reported endpoint is percent growth (GI% or GIPRCNT), where numbers from 0 - 100% represent growth inhibition, and numbers from -100% - 0 represent cell death. For example, a value of 40 represents 60% growth inhibition. A value of 0 means no net growth occurred over the course of the experiment. A value of -40 indicates 40% of cells at the beginning of the experiment died by the end of the experiment. A value of -100 means all cells are dead at the end of the experiment.
NCI-60 Human Tumor Cell Lines Screen was performed using the standard one-dose NCI protocol, which is described in more detail at https://dtp.cancer.gov/discovery_development/nci-60/default.htm.
Compounds with GIPRCNT values below 10 were considered active. Activity score was based on GIPRCNT using the following formula: […]
Score is 0 for GIPRCNT values of 100 or above, 50 for GIPRCNT values of 0, and 100 for GIPRCNT values of -100.

SMILES	growth
COc1cccc(CC(C)=C(c2ccc(OCCCN(C)C)cc2)c2ccc(OCCCN(C)C)cc2)c1	-78.7% (active)
O=C1C2=C(C(=O)c3c(O)ccc(O)c31)N(c1ccc(N3CCOCC3)nc1)Cc1ccccc1O2	-10.6% (active)
COc1c(-c2cc(-c3ccc(C)o3)[nH]c(=O)n2)c(O)cc2occc12	73%
COc1c(C(=O)/C=C/c2ccc(C)o2)c(O)cc2occc12	84.8%
COc1cc2c(cc1OCCCOc1cc3c(cc1OC)C(=O)N1CCC[C@H]1C=N3)C=CC(C)(C)O2	89.2%
O=C(/C=C/c1cc([N+](=O)[O-])ccc1Cl)c1ccccc1	96.3%
COc1ccc(-c2cnc3ccnn3c2-c2cc(OC)c(OC)c(OC)c2)cc1	47%
C=CCN(CCOC(=O)c1ccc([N+](=O)[O-])cc1)CCOC(=O)c1ccc([N+](=O)[O-])cc1	98.7%
COc1cc(C2Nc3ccccc3S2)cc(CN2CCOCC2)c1O (stereo not given)	88.9%
COc1cc(C(=O)/C=C/c2cn(-c3ccccc3)nc2-c2cccc(Nc3ccnc4cc(Cl)ccc34)c2)cc(OC)c1OC	78.5%
CCOCC(O)(c1ccc(Cl)cc1)c1ccc(Cl)cc1	103%
COc1cc(CN2CCO[C@H](COc3cccc(F)c3)C2)ccc1Cl	22.2%
C=CCn1c(C)nc2cc(Nc3nc(N4CCCC4)nc4nc[nH]c34)ccc21	74.7%
CNCc1cccc2c1OCCOCCOCCC(C)S(=O)(=O)c1ccc(cc1)-c1cnc(N)c(n1)C(=O)N2 (stereo not given)	2.48% (active)
CC(C)NC(=O)OCC#CCOC(=O)NC(C)C	115%
Cc1ccc(NC(=O)c2nc(S(C)(=O)=O)oc2-c2ccc(F)cc2)cc1Nc1ccc2ncn(C)c(=O)c2c1	30.6%
CCOc1c(C#N)c2c(N)ncnc2n1C1OC(CO)C(O)C1O (stereo not given)	89.6%
COc1ccc2c(c1)N(CCO)C1=C(C(=O)OC1)C2c1cccc(Br)c1 (stereo not given)	14.6%
Nc1ccc(C(OC(=O)c2cc3ccccc3c(Cc3c(O)c(C(=O)OC(c4ccc(N)cc4)(c4ccc(N)cc4)c4ccc(N)cc4)cc4ccccc34)c2O)(c2ccc(N)cc2)c2ccc(N)cc2)cc1	13.5%
COc1ccc([C@@H]2[C@@H](Cl)C(=O)N2c2cc(OC)c(OC)c(OC)c2)cc1C	14.8%

SMILES	growth
COc1cc(NC(C)CCCN)c2ncccc2c1Sc1ccc(Cl)cc1 (stereo not given)	33.3%
CCc1ccc(Nc2ncnc3c2cnn3-c2cccc(Br)c2)cc1	93.3%
O=c1cc(-c2ccc3c(c2)OCCO3)oc2cc(Cl)ccc12	13.5%
CC(C)c1[nH]ncc1-c1nc2ccc3[nH]ncc3c2c2c1CCCC2	37.2%
CN(C)c1ccc(Nc2c3ccccc3nc3ccccc23)cc1	23.5%
CN1CCN(Cc2ccc(NC(=O)c3cncc(C#Cc4ccc(N)nc4)c3)cc2C(F)(F)F)CC1	20.1%
O=[N+]([O-])c1cc(F)c2cccnc2c1O	88.8%
Cc1ccccc1N1C(c2ccccc2)=NNC12C=CC(=O)c1c(O)cccc12 (stereo not given)	60.1%
COc1cc(-c2csc(NC(=O)Nc3cccc(C(F)(F)F)c3)n2)cc(OC)c1OC	22.6%
CC1=C(C(=O)Nc2ccc(F)cc2)C(c2ccccc2)C2=C(CC(C)(C)CC2=O)N1 (stereo not given)	73.3%
NS(=O)(=O)c1ccc(N2N=C(c3cccs3)CC2c2ccccc2O)cc1 (stereo not given)	9.96% (active)
Cc1ccc(O)c(Cc2ccccc2)c1	102%
O=C1c2ccccc2C2N1CCC1CCc3ccccc3N12 (stereo not given)	101%
COC1CC(N)C2OC(c3ccccc3)OCC2O1 (stereo not given)	98.4%
O=c1c2sc3ncc(Cl)cc3c2nnn1-c1cccc(Cl)c1	79.8%
COc1cc(C)cc2oc3oc(=O)c(-c4csc(-c5cc6ccccc6oc5=O)n4)cc3c(=O)c12	103%
Cc1nc2n[nH]c(N)c2nc1C	95.1%
COC(=O)c1cc2oc(/C=N/NC(=O)c3cc4oc(-c5cccc(C(F)(F)F)c5)cc4[nH]3)cc2n1Cc1ccccc1	75.2%
O=C1CC2(O)CSc3nc(=O)cc(n32)N1 (stereo not given)	107%
CCC(=O)NC(O)C(Cl)(Cl)C(C)Cl (stereo not given)	98.1%
